Reference: the supplement of paper PMC13380429

Tested on: Vero E6 infected with SARS-CoV-2
Experiment: inhibition of SARS-CoV-2 cytopathic effect; higher = more antiviral protection, active = above 15
Conditions: 48 h

Measured: inhibition of SARS-CoV-2 cytopathic effect

O=C1CCC2CCC(=O)N12 [rolziracetam]
inactive: 1 nM 0.67% | 8.33 nM 1.21% | 100 nM 1.49% | 833.33 nM -1.36% | 10000 nM -2.89%

OC[C@@H](O)[C@@H](O)[C@@H](O)CO [ribitol]
inactive: 1 nM 2.52% | 8.33 nM 3.83% | 100 nM 1.9% | 833.33 nM 3.1% | 10000 nM 1.14%

O=C1c2c(O)cc(O)cc2O[C@H](c2ccc(O)c(O)c2)[C@H]1O [taxifolin]
inactive: 1 nM 0.69% | 8.33 nM 1.31% | 100 nM 0.66% | 833.33 nM 0.83% | 10000 nM 2.25%

O=C(/C=C/c1cccc(F)c1)NC1CC1 [cinflumide]
inactive: 1 nM 2.05% | 8.33 nM 3.3% | 100 nM 0.17% | 833.33 nM 2.25% | 10000 nM 8.23%

O=C(NC(Cc1cc(=O)[nH]c2ccccc12)C(=O)O)c1ccc(Cl)cc1 (stereo not given) [rebamipide]
inactive: 1 nM -0.87% | 8.33 nM 2.6% | 100 nM 4.52% | 833.33 nM 2.91% | 10000 nM 1.77%

NC(=O)CN1CC(O)CC1=O (stereo not given) [oxiracetam]
inactive: 1 nM 1.13% | 8.33 nM 0.12% | 100 nM 0.71% | 833.33 nM 4.22% | 10000 nM 0.29%

CCOCc1nc2c(N)nc3ccccc3c2n1CC(C)(C)O [resiquimod]
inactive: 1 nM 2.06% | 8.33 nM 3.82% | 100 nM 1.55% | 833.33 nM 1.03% | 10000 nM -1.23%

Cc1cc(SCc2sc(-c3ccc(C(F)(F)F)c(F)c3)nc2C)ccc1OCC(=O)O
inactive: 1 nM 0.88% | 8.33 nM 1.12% | 100 nM -2.76% | 833.33 nM -1.29% | 10000 nM -1.19%

CC(=O)c1ccc2c(c1)N(CCCN1CCN(CCO)CC1)c1ccccc1S2 [acetophenazine]
inactive: 1 nM 1.65% | 8.33 nM 1.77% | 100 nM 2.3% | 833.33 nM 2.47% | 10000 nM 2.15%

CC(=O)O[C@H]1Cc2ccccc2N(C(N)=O)c2ccccc21 [eslicarbazepine-acetate]
inactive: 1 nM 3.04% | 8.33 nM -0.54% | 100 nM 1.48% | 833.33 nM 0.03% | 10000 nM 1.45%

NCCC(=O)N[C@@H](Cc1c[nH]cn1)C(=O)O [carnosine]
inactive: 1 nM -0.87% | 8.33 nM -1.74% | 100 nM -2.85% | 833.33 nM -2.56% | 10000 nM -17.4%

Nc1nccc(/C=C/c2ccccc2)n1
inactive: 1 nM 3.44% | 8.33 nM 3.79% | 100 nM 0.04% | 833.33 nM 0.59% | 10000 nM 2.05%

C=CCSCC1Nc2cc(Cl)c(S(N)(=O)=O)cc2S(=O)(=O)N1 (stereo not given) [althiazide]
inactive: 1 nM 0.54% | 8.33 nM 0.99% | 100 nM -0.07% | 833.33 nM -0.46% | 10000 nM 0.04%

c1ccc2c(c1)CCCC2C1=NCCN1 (stereo not given) [tetrahydrozoline]
inactive: 1 nM 0.31% | 8.33 nM -1.09% | 100 nM 2.06% | 833.33 nM 1.39% | 10000 nM 0.27%

N=C(N)c1ccc(OCCCCCOc2ccc(C(=N)N)cc2)cc1 [pentamidine]
inactive: 1 nM -3.18% | 8.33 nM -3.29% | 100 nM -4.34% | 833.33 nM -11.7% | 10000 nM 1.08%

COc1[nH]c2ccc(F)cc2c1C(=O)OCC1CCN(CCNS(C)(=O)=O)CC1
inactive: 1 nM 2% | 8.33 nM 2.46% | 100 nM 0.98% | 833.33 nM 0.39% | 10000 nM 1.56%

CO[C@H]1/C=C/O[C@@]2(C)Oc3c(C)c(O)c4c(O)c(c5c(nc6cc(C)ccn65)c4c3C2=O)NC(=O)/C(C)=C\C=C\[C@H](C)[C@H](O)[C@@H](C)[C@@H](O)[C@@H](C)[C@H](OC(C)=O)[C@@H]1C [rifaximin]
inactive: 1 nM 0.71% | 8.33 nM -2.16% | 100 nM -0.03% | 833.33 nM -3.72% | 10000 nM -3.3%

Clc1ccc(C(Cn2ccnc2)OCc2ccc(Sc3ccccc3)cc2)c(Cl)c1 (stereo not given) [fenticonazole]
inactive: 1 nM -3.37% | 8.33 nM 3.19% | 100 nM 0.76% | 833.33 nM 0.19% | 10000 nM 2.21%

COCCNC(=O)Cn1cnc([N+](=O)[O-])n1 [sanazole]
inactive: 1 nM -0.19% | 8.33 nM 0.45% | 100 nM -0.68% | 833.33 nM -0.43% | 10000 nM -3%
